The source made the active and inactive calls. How the source made its calls: active means hit-call score of the fitted dose curve at least 0.9, where 1 is the maximum; inactive means score below 0.9.
test: ATG_E_Box_CIS: Attagene CIS-FACTORIAL HepG2 Assay for human Enhancer Box (E-box) (AID 2282936); conditions: HepG2 E-box cis-reporter transcription, actives raise or lower the signal
Method in brief: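 In this cell-based setup, HepG2 cells bearing transfected promoter-driven reporter units were exposed to chemicals for 24 h; reporter transcripts were amplified, 6-FAM-labelled, cut with HpaI and sized by capillary electrophoresis.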

Q: For `CCCSP(=S)(OCC)Oc1ccc(SC)cc1` (stereo not drawn), which outcome is on record?
A: inactive

Q: For `COCC(=O)N(c1c(C)cccc1C)[C@H](C)C(=O)OC`, which outcome is on record?
A: inactive

Q: With `Cc1cc(C)cc(C)c1` as the compound, how does the outcome read?
A: inactive

Q: With `CCOP(=S)(OCC)SCSc1cc(Cl)ccc1Cl` as the compound, how does the outcome read?
A: inactive

Q: Which AC50 does the source give for `C=CC(=O)[O][Sn]([CH2]CCC)([CH2]CCC)[CH2]CCC` here?
A: 0.551 µM (active)

Q: For `N#CS`, which outcome is on record?
A: inactive

Q: For `Cc1cccc(OP(=O)(Oc2cccc(C)c2)Oc2cccc(C)c2)c1`, which outcome is on record?
A: inactive

Q: With `C1CN2CCN1CC2` as the compound, how does the outcome read?
A: inactive

Q: With `COc1ccc([N+](=O)[O-])cc1O` as the compound, how does the outcome read?
A: inactive

Q: For `CCC[N+](CCC)(CCC)CCC`, which outcome is on record?
A: inactive

Q: For `O=c1nc(O)n(Cl)c(=O)n1Cl`, which outcome is on record?
A: inactive

Q: Which outcome does the source give for `O=NN1CCOCC1` here?
A: inactive

Q: With `O=C(O)CC(O)(CC(=O)O)C(=O)O` as the compound, how does the outcome read?
A: inactive

Q: Which outcome does the source give for `CCOP(=S)(OCC)SCS(=O)(=O)C(C)(C)C` here?
A: inactive

Q: For `CC(c1ccc(O)cc1)c1ccc(O)cc1`, which outcome is on record?
A: inactive

Q: With `COc1nn(C(=O)NS(=O)(=O)c2ccccc2OC(F)(F)F)c(=O)n1C` as the compound, how does the outcome read?
A: inactive

Q: Which outcome does the source give for `CC(C)[N+](=O)[O-]` here?
A: inactive

Q: Which outcome does the source give for `CC1(C)[C@H](C(=O)O[C@H](C#N)c2cccc(Oc3ccccc3)c2)[C@@H]1/C=C(\Cl)C(F)(F)F` here?
A: inactive

Q: With `C=C(C)[C@@H]1CC=C(C=O)CC1` as the compound, how does the outcome read?
A: inactive

Q: With `CC1CC(=O)O1` (stereo not drawn) as the compound, how does the outcome read?
A: inactive

Q: Which outcome does the source give for `Brc1ccc(Br)cc1` here?
A: inactive

Q: Which outcome does the source give for `CC(C)O.CC(C)O.OCCN(CCO)CCO.OCCN(CCO)CCO.[Ti]` here?
A: inactive

Q: With `CCCCCCCCCCCCCl` as the compound, how does the outcome read?
A: inactive

Q: With `CCOc1cc(C=O)ccc1O` as the compound, how does the outcome read?
A: inactive

Q: Which AC50 does the source give for `O=S(=O)(C(Cl)(Cl)Cl)C(Cl)(Cl)Cl` here?
A: 14.7 µM (active)

Q: With `CC(C)(C)c1ccccc1O` as the compound, how does the outcome read?
A: inactive

Q: For `O=C(N[C@H]1CN2CCC1CC2)c1ccc2c(c1)OCCO2`, which AC50 is on record?
A: 72.7 µM (active)

Q: For `O=C(Cc1ccccc1)OCCc1ccccc1`, which outcome is on record?
A: inactive

Q: With `OCCN(CCO)CCO` as the compound, how does the outcome read?
A: inactive

Q: Which outcome does the source give for `OC[C@@H](O)[C@H]1O[C@@H]2O[C@H](C(Cl)(Cl)Cl)O[C@@H]2[C@H]1O` here?
A: inactive

Q: For `Oc1c(Cl)cc(Cl)cc1Cl`, which outcome is on record?
A: inactive

Q: Which outcome does the source give for `C[N+](C)(C)Cc1ccccc1` here?
A: inactive

Q: With `OC(Cc1ccccc1Cl)(Cn1[nH]cnc1=S)C1(Cl)CC1` (stereo not drawn) as the compound, how does the outcome read?
A: inactive

Q: For `CCCCS(=O)(=O)Cl`, which outcome is on record?
A: inactive

Q: Which outcome does the source give for `CC1(C)[C@H](/C=C2\CCSC2=O)[C@@H]1C(=O)OCc1coc(Cc2ccccc2)c1` here?
A: inactive

Q: Which outcome does the source give for `C=CC(F)(C(F)(F)F)C(F)(F)C(F)(F)F` (stereo not drawn) here?
A: inactive

Q: Which outcome does the source give for `O=C(CBr)c1ccc(O)cc1` here?
A: inactive

Q: For `C#CCOC(=O)/C=C(C)/C=C/CC(C)CCCC(C)C` (stereo not drawn), which outcome is on record?
A: inactive

Q: Which outcome does the source give for `CC(C)(C1CCC(O)CC1)C1CCC(O)CC1` (stereo not drawn) here?
A: inactive

test: ATG_M_61_CIS: Attagene CIS-FACTORIAL HepG2 Assay for M61 Transcription Factor (Internal Marker) (AID 2282937); conditions: HepG2 Attagene CIS-FACTORIAL M61 internal marker reporter; actives raise or lower the signal
Method in brief: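 HepG2 cells transiently transfected with multiplexed cis-promoter reporter units reporting endogenous transcription factor activity, measured 24 h after dosing. Reporter mRNA quantified by RT-PCR and capillary electrophoresis; bidirectional fit against DMSO baseline.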

Q: For `CCCSP(=S)(OCC)Oc1ccc(SC)cc1` (stereo not drawn), which outcome is on record?
A: inactive

Q: With `COCC(=O)N(c1c(C)cccc1C)[C@H](C)C(=O)OC` as the compound, how does the outcome read?
A: inactive

Q: Which outcome does the source give for `Cc1cc(C)cc(C)c1` here?
A: inactive

Q: With `CCOP(=S)(OCC)SCSc1cc(Cl)ccc1Cl` as the compound, how does the outcome read?
A: inactive

Q: For `C=CC(=O)[O][Sn]([CH2]CCC)([CH2]CCC)[CH2]CCC`, which outcome is on record?
A: inactive

Q: For `N#CS`, which outcome is on record?
A: inactive

Q: With `Cc1cccc(OP(=O)(Oc2cccc(C)c2)Oc2cccc(C)c2)c1` as the compound, how does the outcome read?
A: inactive

Q: With `C1CN2CCN1CC2` as the compound, how does the outcome read?
A: inactive

Q: With `COc1ccc([N+](=O)[O-])cc1O` as the compound, how does the outcome read?
A: inactive

Q: Which outcome does the source give for `CCC[N+](CCC)(CCC)CCC` here?
A: inactive

Q: With `O=c1nc(O)n(Cl)c(=O)n1Cl` as the compound, how does the outcome read?
A: inactive

Q: With `O=NN1CCOCC1` as the compound, how does the outcome read?
A: inactive

Q: Which outcome does the source give for `O=C(O)CC(O)(CC(=O)O)C(=O)O` here?
A: inactive

Q: For `CCOP(=S)(OCC)SCS(=O)(=O)C(C)(C)C`, which outcome is on record?
A: inactive

Q: Which outcome does the source give for `CC(c1ccc(O)cc1)c1ccc(O)cc1` here?
A: inactive

Q: Which outcome does the source give for `COc1nn(C(=O)NS(=O)(=O)c2ccccc2OC(F)(F)F)c(=O)n1C` here?
A: inactive

Q: Which outcome does the source give for `CC(C)[N+](=O)[O-]` here?
A: inactive

Q: Which outcome does the source give for `CC1(C)[C@H](C(=O)O[C@H](C#N)c2cccc(Oc3ccccc3)c2)[C@@H]1/C=C(\Cl)C(F)(F)F` here?
A: inactive

Q: Which outcome does the source give for `C=C(C)[C@@H]1CC=C(C=O)CC1` here?
A: inactive

Q: For `CC1CC(=O)O1` (stereo not drawn), which outcome is on record?
A: inactive

Q: With `Brc1ccc(Br)cc1` as the compound, how does the outcome read?
A: inactive

Q: Which outcome does the source give for `CC(C)O.CC(C)O.OCCN(CCO)CCO.OCCN(CCO)CCO.[Ti]` here?
A: inactive

Q: For `CCCCCCCCCCCCCl`, which outcome is on record?
A: inactive

Q: For `CCOc1cc(C=O)ccc1O`, which outcome is on record?
A: inactive

Q: Which outcome does the source give for `O=S(=O)(C(Cl)(Cl)Cl)C(Cl)(Cl)Cl` here?
A: inactive

Q: For `CC(C)(C)c1ccccc1O`, which outcome is on record?
A: inactive

Q: Which outcome does the source give for `O=C(N[C@H]1CN2CCC1CC2)c1ccc2c(c1)OCCO2` here?
A: inactive

Q: Which outcome does the source give for `O=C(Cc1ccccc1)OCCc1ccccc1` here?
A: inactive

Q: Which outcome does the source give for `OCCN(CCO)CCO` here?
A: inactive

Q: Which outcome does the source give for `OC[C@@H](O)[C@H]1O[C@@H]2O[C@H](C(Cl)(Cl)Cl)O[C@@H]2[C@H]1O` here?
A: inactive

Q: For `Oc1c(Cl)cc(Cl)cc1Cl`, which outcome is on record?
A: inactive

Q: With `C[N+](C)(C)Cc1ccccc1` as the compound, how does the outcome read?
A: inactive

Q: For `OC(Cc1ccccc1Cl)(Cn1[nH]cnc1=S)C1(Cl)CC1` (stereo not drawn), which outcome is on record?
A: inactive

Q: For `CCCCS(=O)(=O)Cl`, which outcome is on record?
A: inactive

Q: With `CC1(C)[C@H](/C=C2\CCSC2=O)[C@@H]1C(=O)OCc1coc(Cc2ccccc2)c1` as the compound, how does the outcome read?
A: inactive

Q: With `C=CC(F)(C(F)(F)F)C(F)(F)C(F)(F)F` (stereo not drawn) as the compound, how does the outcome read?
A: inactive

Q: Which outcome does the source give for `O=C(CBr)c1ccc(O)cc1` here?
A: inactive

Q: Which outcome does the source give for `C#CCOC(=O)/C=C(C)/C=C/CC(C)CCCC(C)C` (stereo not drawn) here?
A: inactive

Q: With `CC(C)(C1CCC(O)CC1)C1CCC(O)CC1` (stereo not drawn) as the compound, how does the outcome read?
A: inactive

From PubChem BioAssay (EPA / NIEHS)
